In PubChem BioAssay (Tox21) one finds Potency and outcome data, which are given here for nine compounds.

Structures are written as SMILES. Values joined by “and” are separate entries in the source; they are usually repeats but may differ in a detail not shown here. Identical values can stand only once. A number with no mark means an inactive call. Results filed as inconclusive are left out. Active and inactive are the calls of the source. Unless noted, calls follow the shape of the dose curve; as a rule, active = well fitted curve in the direction sought with a large enough effect in the repeat runs; inconclusive = weak or mixed curves; inactive = no such curve, though single readings can be large; an effect the other way counts as inactive or inconclusive.

Assay [1] is described as follows: qHTS assay to identify small molecule antagonists of the estrogen receptor alpha (ER-alpha) signaling pathway using the BG1 cell line in the presence of 0.1 nM 17-beta-estradiol - cell viability counter screen (AID 1259241). Also: nearly all actives have a fitted effect of over 40% in size. Also: potency is read from the fitted curve at half-maximal effect. A digest of the protocol: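 VM7Luc4E2 cells (endogenous ER-alpha, 4×ERE-luciferase), hormone-starved 5 days in charcoal-stripped FBS, were treated with compounds plus 0.1 nM 17beta-estradiol for 22 hr at 37C; viability read in same wells as CellTiter-Fluor live-cell protease fluorescence.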
(qHTS replaces the single test concentration by a dilution series.)

Assay [2] has as its target Estrogen receptor (Homo sapiens) (UniProt P03372). Kind of assay: qHTS assay to identify small molecule antagonists of the estrogen receptor alpha (ER-alpha) signaling pathway using the BG1 cell line in the presence of 0.1 nM 17-beta-estradiol (AID 1259244). Also: nearly all actives have a fitted effect of over 50% in size. Also: potency is read from the fitted curve at half-maximal effect. The procedure, abridged: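 Estradiol at 0.1 nM (final) stimulates the endogenous ER-alpha of VM7Luc4E2 cells carrying an ERE-driven luciferase; compounds are co-incubated 22 h at 37C and luciferase output quantified by luminescence.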

The nature of assay [3]: qHTS assay to identify small molecule HDAC inhibitors (AID 1259364). Also: potency is read from the fitted curve at half-maximal effect.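 Also: wild-type HCT-116 cells with endogenous class I/II HDAC activity; nearly all actives have a fitted effect of over 45% in size.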 A digest of the protocol: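 Read-out: luminescence of HDAC-Glo I/II reagent, 30 min RT, reflecting class I/II deacetylase activity in whole HCT-116 cells pre-exposed 2 h to DMSO-dissolved compounds.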
Assay [4] in a line: qHTS assay to identify small molecule HDAC inhibitors - cell viability counter screen (AID 1259365). Also: nearly all actives have a fitted effect of over 50% in size. Also: potency is read from the fitted curve at half-maximal effect. The procedure, abridged: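 Wild-type HCT-116 cells were seeded at 1,500 per well, incubated overnight at 37 C, then exposed to compounds in DMSO for 2hr. Viability was read by CellTiter-Glo luminescence after 30min at room temperature.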
Assay [5] can be described thus: qHTS assay to identify small molecule agonists of the sonic hedgehog signaling (Shh) pathway - cell viability counter screen (AID 1259366). Also: nearly all actives have a fitted effect of over 50% in size. Also: potency is read from the fitted curve at half-maximal effect. A digest of the protocol: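 NIH/3T3-derived 3T3 Gli1-Luc cells (stable Gli1-responsive firefly luciferase reporter) were seeded, rested 4 hr at 37 C/5% CO2, then exposed to compounds in DMSO for 24 hr; viability was read by CellTiter-Fluor fluorescence in the same wells.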

Assay [6] in a line: qHTS assay to identify small molecule antagonists of the sonic hedgehog signaling (Shh) pathway - cell viability counter screen (AID 1259367). Also: nearly all actives have a fitted effect of over 55% in size. Also: potency is read from the fitted curve at half-maximal effect. The procedure, abridged: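 Cells: 3T3 Gli1-Luc, 2,000/well, 4 hr pre-incubation. Compounds in DMSO, then conditioned medium. Incubation 24 hr, 37C, 5% CO2. CellTiter-Fluor at 23 hr, 1 hr, fluorescence.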
A short description of assay [7]: qHTS assay to identify small molecule agonists of the sonic hedgehog signaling (Shh) pathway (AID 1259368; calls by dose curve; also: series mostly up to about 92 µM; nearly all actives have a fitted effect of over 15% in size). The procedure, abridged:
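A Gli1 transcriptional response element controlled firefly luciferase in 3T3Gli1-Luc cells. Compounds and a positive control were added 4 hr after plating, and cells were incubated a further 24 hr at 37 C before luminescence detection.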

Assay [8] is described as follows: qHTS assay to identify small molecule antagonists of the sonic hedgehog signaling (Shh) pathway (AID 1259369; calls by dose curve; also: nearly all actives have a fitted effect of over 45% in size; also: potency is read from the fitted curve at half-maximal effect). The procedure, abridged:
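For antagonist detection, the reporter line received test compounds together with conditioned medium, incubated 24hr at 37 C, 5% CO2, then luminescence was recorded following 30min room-temperature luciferase reagent incubation.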

Assay [9] deals with Estrogen receptor beta (Homo sapiens) (UniProt Q92731). In words: qHTS assay to identify small molecule agonists of the estrogen receptor beta (ER-beta) signaling pathway (AID 1259377; active = well fitted activation curve with a large enough effect in the signal ratio in the repeat runs, not every such curve was filed as active; the % refers to the signal ratio). The procedure, abridged: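 ER-beta-UAS-bla HEK293T (GripTite) cells carrying a UAS-driven beta-lactamase reporter, in medium with 2% charcoal-stripped FBS, were exposed to compounds for 16 hr at 37C; LiveBLAzer B/G FRET substrate was then added and fluorescence read after 2 hours at room temperature.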
Estrogen receptor beta (Homo sapiens), sequence (Q92731 whole entry, looked up): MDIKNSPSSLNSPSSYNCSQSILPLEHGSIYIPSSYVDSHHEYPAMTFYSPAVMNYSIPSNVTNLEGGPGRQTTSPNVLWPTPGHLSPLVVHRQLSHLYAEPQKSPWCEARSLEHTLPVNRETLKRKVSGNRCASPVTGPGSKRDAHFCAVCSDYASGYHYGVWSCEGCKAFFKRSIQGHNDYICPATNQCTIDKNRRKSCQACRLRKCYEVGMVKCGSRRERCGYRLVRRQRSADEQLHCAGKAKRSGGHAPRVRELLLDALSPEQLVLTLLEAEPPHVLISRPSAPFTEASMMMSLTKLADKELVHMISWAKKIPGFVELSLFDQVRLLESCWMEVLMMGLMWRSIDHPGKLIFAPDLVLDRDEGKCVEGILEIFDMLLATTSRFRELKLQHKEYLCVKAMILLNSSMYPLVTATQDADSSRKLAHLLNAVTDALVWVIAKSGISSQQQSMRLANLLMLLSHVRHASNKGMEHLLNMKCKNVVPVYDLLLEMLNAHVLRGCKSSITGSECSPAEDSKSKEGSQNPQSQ

The target is the same in assay [10]. Kind of assay: qHTS assay to identify small molecule antagonists of the estrogen receptor beta (ER-beta) signaling pathway (AID 1259378; active = well fitted inhibition curve with a large enough effect in the signal ratio in the repeat runs, not every such curve was filed as active; the % refers to the signal ratio; also: potency is read from the fitted curve at half-maximal effect). The procedure, abridged:
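Antagonist mode: compounds added to beta-lactamase reporter HEK293T ER-beta-UAS cells stimulated with E2 (1nM final), 16 hr at 37C. LiveBLAzer B/G FRET substrate, 2 hours room temperature, fluorescence read-out.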

The target of assay [11] is Estrogen receptor (Homo sapiens) (UniProt P03372). Kind of assay: qHTS assay to identify small molecule agonists of the estrogen receptor alpha (ER-alpha) signaling pathway in the presence of an antagonist (AID 1259383; calls by dose curve; also: top concentration of the series differs between compounds; nearly all actives have a fitted effect of over 15% in size). The procedure, abridged: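 Stably transfected VM7Luc4E2 reporter cells, kept 5 days in charcoal-stripped serum, received ICI-182,780 at 10.0nM final before compound addition. Following 22hr incubation at 37C and 5% CO2, luciferase signal was read by luminescence.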
Estrogen receptor (Homo sapiens), sequence (P03372 whole entry, looked up): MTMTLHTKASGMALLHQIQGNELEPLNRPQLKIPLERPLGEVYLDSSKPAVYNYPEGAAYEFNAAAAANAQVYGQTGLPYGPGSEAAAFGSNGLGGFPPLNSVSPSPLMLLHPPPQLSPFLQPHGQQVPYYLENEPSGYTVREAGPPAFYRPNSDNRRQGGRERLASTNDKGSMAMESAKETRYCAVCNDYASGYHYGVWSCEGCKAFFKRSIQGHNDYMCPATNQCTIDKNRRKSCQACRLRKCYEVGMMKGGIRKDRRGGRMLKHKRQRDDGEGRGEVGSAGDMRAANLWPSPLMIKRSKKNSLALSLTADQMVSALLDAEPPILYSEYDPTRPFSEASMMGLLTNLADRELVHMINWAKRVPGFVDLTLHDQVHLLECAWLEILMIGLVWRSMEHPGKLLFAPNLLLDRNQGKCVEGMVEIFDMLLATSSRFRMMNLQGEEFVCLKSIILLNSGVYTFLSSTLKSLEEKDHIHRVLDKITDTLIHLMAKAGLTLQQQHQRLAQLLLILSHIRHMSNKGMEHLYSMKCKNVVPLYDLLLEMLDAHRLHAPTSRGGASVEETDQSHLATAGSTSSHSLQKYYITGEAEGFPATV

A short description of assay [12]: qHTS assay to identify small molecule agonists or antagonists of the thyroid stimulating hormone receptor (TSHR) signaling pathway - wild type cell line counter screen (AID 1259384; calls by dose curve). A digest of the protocol: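 Counter screen in untransfected Hek293: compounds (15-point titration, triplicate) plus phosphodiesterase inhibitor Ro20-1724 added after 18 h plating; 30 min RT. Intracellular cAMP via competitive d2/cryptate immunoassay, 1 h incubation.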

A short description of assay [13]: qHTS assay to identify small molecule agonists of the androgen receptor (AR) signaling pathway in the presence of an antagonist - cell viability counter screen (AID 1259379). Also: nearly all actives have a fitted effect of over 25% in size. Also: potency is read from the fitted curve at half-maximal effect. The procedure, abridged: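 Seed MDA-kb2 at 3,000 cells/well; incubate 5 hr, 37C, 0% CO2. Add nilutamide to 3.0uM final, then pin compounds at 15 concentrations. Incubate 16 hr. Add CellTiter-Fluor at 15 hr, read fluorescence after 1 hr.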

Assay [14] in a line: qHTS assay to identify small molecule agonists of the estrogen receptor beta (ER-beta) signaling pathway - cell viability counter screen (AID 1259380). Also: nearly all actives have a fitted effect of over 30% in size. Also: potency is read from the fitted curve at half-maximal effect. The procedure, abridged: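 CellTiter-Glo read, 30 min RT, same wells as bla assay; cells ER-beta-UAS-bla HEK293T; 16 hr compound, 37C; medium 2% charcoal-stripped FBS.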
Assay [15] has as its target Thyrotropin receptor (Homo sapiens) (UniProt P16473). Kind of assay: qHTS assay to identify small molecule antagonists of the thyroid stimulating hormone receptor (TSHR) signaling pathway (AID 1259385; calls by dose curve; also: nearly all actives have a fitted effect of over 20% in size; also: potency is read from the fitted curve at half-maximal effect). A digest of the protocol:
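Antagonist mode: compound-treated TSHR-expressing HEK293 cells were stimulated with 1.5 ng/mL TSH (final) in presence of Ro20-1724 for 30 min at RT. HTRF cAMP detection after 1 h; each compound tested at 15 concentrations, triplicate.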

Assay [16] in a line: qHTS assay to identify small molecule antagonists of the estrogen receptor beta (ER-beta) signaling pathway - cell viability counter screen (AID 1259382). Also: nearly all actives have a fitted effect of over 55% in size. Also: potency is read from the fitted curve at half-maximal effect. The procedure, abridged: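 In this multiplexed counter screen, cells were seeded at 2,000 per well in medium with 2% charcoal-stripped FBS and incubated 6 hr before compound and 1nM final E2 were added. Sixteen hours later, ATP-based luminescence reported viability.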

A short description of assay [17]: qHTS assay to identify small molecule antagonists of the androgen receptor (AR) signaling pathway using the MDA cell line in the presence of 0.5 nM R1881 - cell viability counter screen (AID 1259242). Also: nearly all actives have a fitted effect of over 45% in size. A digest of the protocol: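 Viability of MDA-kb2 cells was multiplexed with the luciferase AR readout; after 16 hr with compounds and R1881 at 0.5 nM final, CellTiter-Fluor fluorescence was recorded.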

For assay [18], the target named is Androgen receptor (Homo sapiens) (UniProt P10275). In words: qHTS assay to identify small molecule antagonists of the androgen receptor (AR) signaling pathway using the MDA cell line in the presence of 0.5 nM R1881 (AID 1259243). Also: potency is read from the fitted curve at half-maximal effect; nearly all actives have a fitted effect of over 50% in size. A digest of the protocol:
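Reporter cells cultured without CO2 receive test chemicals, then 0.5 nM R1881 final; after 16 hr at 37C, ONE-Glo is added and light output recorded.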

The nature of assay [19]: qHTS assay to identify small molecule phospholipidosis (PLD) inducers (AID 1259344; active = well fitted curve in the direction sought with a large enough effect; an effect the other way counts as inactive or inconclusive). The procedure, abridged: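 Phospholipidosis is scored by imaging LipidTOX-stained pits in HepG2 cells exposed to compound for 24 h at 37 C; pit counts and integrated intensities per well and per cell serve as outputs.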
For assay [20], the target named is Androgen receptor (Homo sapiens) (UniProt P10275). Kind of assay: qHTS assay to identify small molecule agonists of the androgen receptor (AR) signaling pathway in the presence of an antagonist (AID 1259381; calls by dose curve; also: nearly all actives have a fitted effect of over 15% in size; also: potency is read from the fitted curve at half-maximal effect). The procedure, abridged: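 Test compounds at 15 concentrations were incubated for 16hr with MDA-kb2 reporter cells in presence of 3.0uM nilutamide (final). Signal: ONE-Glo luciferase luminescence.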
Androgen receptor (Homo sapiens), sequence (P10275 whole entry, looked up): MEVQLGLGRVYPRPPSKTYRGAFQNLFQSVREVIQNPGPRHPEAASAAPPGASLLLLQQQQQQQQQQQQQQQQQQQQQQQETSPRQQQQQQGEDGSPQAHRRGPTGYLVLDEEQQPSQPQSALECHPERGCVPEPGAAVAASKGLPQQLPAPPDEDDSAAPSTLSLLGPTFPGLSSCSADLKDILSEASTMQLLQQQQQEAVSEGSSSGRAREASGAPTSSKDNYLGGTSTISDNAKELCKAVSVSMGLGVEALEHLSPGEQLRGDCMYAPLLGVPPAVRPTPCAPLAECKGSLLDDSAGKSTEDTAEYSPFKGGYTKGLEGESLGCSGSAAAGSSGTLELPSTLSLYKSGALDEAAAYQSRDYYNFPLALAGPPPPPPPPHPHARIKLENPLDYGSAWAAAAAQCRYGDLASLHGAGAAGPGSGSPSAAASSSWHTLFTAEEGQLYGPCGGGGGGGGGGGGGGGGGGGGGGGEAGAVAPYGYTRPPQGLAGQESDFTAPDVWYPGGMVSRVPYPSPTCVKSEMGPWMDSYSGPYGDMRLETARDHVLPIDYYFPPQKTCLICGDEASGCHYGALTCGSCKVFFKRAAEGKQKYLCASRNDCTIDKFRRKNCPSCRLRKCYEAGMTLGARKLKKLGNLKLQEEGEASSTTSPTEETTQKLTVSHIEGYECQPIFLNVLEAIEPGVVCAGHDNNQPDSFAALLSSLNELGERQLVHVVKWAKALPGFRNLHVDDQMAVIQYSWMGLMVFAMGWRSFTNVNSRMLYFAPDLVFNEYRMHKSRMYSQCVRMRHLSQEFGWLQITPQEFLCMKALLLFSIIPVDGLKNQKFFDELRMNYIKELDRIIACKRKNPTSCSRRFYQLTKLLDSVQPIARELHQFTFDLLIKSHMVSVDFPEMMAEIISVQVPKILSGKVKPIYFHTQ

Thyrotropin receptor (Homo sapiens), sequence (P16473 whole entry, looked up): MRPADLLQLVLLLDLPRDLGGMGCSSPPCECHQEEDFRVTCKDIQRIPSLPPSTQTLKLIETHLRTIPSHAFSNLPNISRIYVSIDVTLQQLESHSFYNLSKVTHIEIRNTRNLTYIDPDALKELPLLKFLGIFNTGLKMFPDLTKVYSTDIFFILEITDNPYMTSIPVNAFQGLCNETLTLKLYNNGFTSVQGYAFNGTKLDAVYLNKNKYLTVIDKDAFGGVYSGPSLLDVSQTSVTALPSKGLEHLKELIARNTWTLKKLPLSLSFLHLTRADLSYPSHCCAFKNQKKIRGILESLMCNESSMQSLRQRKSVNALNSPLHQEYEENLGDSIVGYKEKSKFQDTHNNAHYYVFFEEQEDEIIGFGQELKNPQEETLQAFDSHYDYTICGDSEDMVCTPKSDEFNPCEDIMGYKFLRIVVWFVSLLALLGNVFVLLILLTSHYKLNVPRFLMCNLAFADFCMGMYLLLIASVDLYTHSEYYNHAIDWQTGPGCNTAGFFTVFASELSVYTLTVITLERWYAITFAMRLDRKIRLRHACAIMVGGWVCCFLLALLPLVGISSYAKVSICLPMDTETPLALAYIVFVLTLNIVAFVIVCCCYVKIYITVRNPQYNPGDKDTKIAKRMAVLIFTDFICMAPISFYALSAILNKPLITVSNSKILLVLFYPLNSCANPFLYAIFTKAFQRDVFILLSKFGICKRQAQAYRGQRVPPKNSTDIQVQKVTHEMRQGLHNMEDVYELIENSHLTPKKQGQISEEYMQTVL

Take `O=C(Nc1ccc2[nH]ccc2c1)c1cc2cc(F)ccc2n1Cc1cccc(F)c1`: the Potency result in assay [1], in [2], in assay [3], in assay [4], in assay [7] and in assay [9] was “inactive” throughout. Moreover, the Potency result in assay [11] is “inactive”. Further, the Potency in assay [5] was 43.3 µM (active); in assay [6], 68.6 µM (active); in assay [8], 24.3 µM (active); in assay [10] it was 17.2 µM (active). For the same compound, in assay [12], the compound was called inactive.
Regarding `O=C(CCl)C(Cl)Cl`, the Potency entry in assay [1], in assay [2], in [3], in assay [7], in assay [11] and in assay [15] was “inactive” each time. Further, the Potency in assay [5] was 17.4 µM (active); in assay [6], 17.4 µM (active); in assay [8], 2.76 µM (active); in assay [13] it was 27.6 µM (active); in assay [14] it was 9.78 µM (active). Moreover, the compound was classed as inactive in [12].
For `[Hg+2].[I-].[I-]`, the Potency in assay [1] is 30.6 µM (active); in assay [3], 24.3 µM (active); in assay [4], 61.1 µM (active); in assay [5] it was 2.43 µM (active); in [6], 4.33 µM (active); in assay [8] it was 0.545 µM (active). For the same compound, the Potency in assay [14] was 5.45 µM (active); in [16] it was 6.86 µM (active). Moreover, the Potency result in assay [7] and in assay [11] was “inactive” each time.
With `CC1(C)CC/C(=C/c2ccc(Cl)cc2)C1(O)Cn1cncn1` (stereo unspecified), the Potency entry in [17], in assay [19], in assay [3], in assay [4], in assay [7] and in [9] was “inactive” throughout. The Potency result in assay [13], in assay [16] and in assay [11] was “inactive” throughout. The Potency was 1.21 µM (active) in assay [18]; 68.2 µM (active) in assay [2]; 17.1 µM (active) in assay [5]; 6.08 µM (active) in assay [14]; 17.1 µM (active) in [20]. Further, the compound was classed as inactive in [12].
As for `CC[C@H](C)[C@H]1O[C@]2(C=C[C@@H]1C)C[C@@H]1C[C@@H](C/C=C(\C)[C@@H](O[C@H]3C[C@H](OC)[C@@H](O[C@H]4C[C@H](OC)[C@@H](O)[C@H](C)O4)[C@H](C)O3)[C@@H](C)/C=C/C=C3\CO[C@@H]4[C@H](O)C(C)=C[C@@H](C(=O)O1)[C@]34O)O2`, the Potency was 32.2 µM (active) in assay [1]; 22.8 µM (active) in assay [2]; 36.1 µM (active) in assay [5]; 16.1 µM (active) in assay [8]; 36.1 µM (active) in assay [13]; 18.1 µM (active) in assay [14]. The Potency in assay [16] was 25.6 µM (active). For the same compound, the Potency result in assay [19], in assay [3], in [4], in assay [7], in assay [11] and in [15] was “inactive” throughout. Besides, the result in [12] was inactive.
For the compound `BrC(Br)Br`, the Potency result in [1], in [3], in [4], in assay [5], in [6] and in assay [7] was “inactive” in each case. Further, the Potency result in assay [8], in assay [13], in assay [14], in assay [16] and in assay [15] was “inactive” throughout. Moreover, the compound was called inactive in assay [12].
For the compound `Clc1ccc(CO/N=C(\Cn2ccnc2)c2ccc(Cl)cc2Cl)c(Cl)c1`, the Potency result in assay [1], in [19], in [3], in assay [4] and in assay [7] was “inactive” throughout. The Potency in [14] was 29.8 µM (active); in assay [16], 29.8 µM (active); in [15], 26.6 µM (active). The compound was classed as inactive in [12].
As for `O=c1[nH]c2ccccc2n1CCCN1CCC(n2c(=O)[nH]c3cc(Cl)ccc32)CC1`, the Potency result in assay [1], in assay [19], in assay [3], in assay [4], in assay [7] and in assay [9] was “inactive” throughout. Moreover, the Potency was 9.44 µM (active) in assay [14] and 29.8 µM (active) in assay [15]. Further, in [12], the compound was classed as inactive.
Consider `N#CSCSC#N`, for which the Potency is 70.1 µM (active) in assay [1]; 49.6 µM (active) in assay [18]; 11.1 µM (active) and 6.79 µM (active) in assay [5]; 12.5 µM (active) and 13.5 µM (active) in [6]; 2.79 µM (active) and 2.41 µM (active) in assay [8]; 70.1 µM (active) and 67.9 µM (active) in assay [13]. For the same compound, the Potency in assay [14] was 27.9 µM (active) and 27 µM (active); in assay [16], 55.7 µM (active) and 48.1 µM (active); in assay [15], 55.7 µM (active). Moreover, the Potency result in [4], in [7] and in assay [20] was “inactive” in each case. Besides, the compound was called inactive in [12].
